# This is one part of the list. Inconclusive results are not listed. Active and inactive are the calls of the source. The call rests on the fitted dose curve; in most records, active means well fitted inhibition curve with a large enough effect; inconclusive means small, poorly fitted or top-dose-only effect, or another doubt; inactive means no such curve, though single readings can be large or run the other way.
# Test: Cell Viability - CRE-beta lactamase CHO cell - 40 hr assay
# Conditions: CRE-bla CHO viability, ATP luminescence; max response: active compounds read low
# Source text: NIH Chemical Genomics Center [NCGC] NIH Molecular Libraries Screening Centers Network [MLSCN] National Institutes of Environmental Health Sciences [NIEHS] National Toxicology Program [NTP] MLSCN Grant: 1X01MH079867-01 Assay Provider: Marshall W. Nirenberg, U.S. National Heart, Lung and Blood Institute NCGC Assay Overview: We have developed a 1536-well cell-based assay for quantitative high throughput screening (qHTS) against a number of cell lines to determine in vitro cytotoxicity of small molecules. This particular assay uses CRE-bla CHO cell line from Invitrogen.
# NCGC Assay Protocol Summary: The CellTiter-Glo luminescent cell viability assay (Promega) is a homogeneous method to measure the number of viable cells in culture. The end point readout of this assay is based on quantitation of intracellular ATP, an indicator of metabolic activity, using the luciferase reaction. Luciferase catalyzes the oxidation of beetle Luciferin to oxyluciferin and light in the presence of ATP. The luminescent signal is proportional to amount of ATP present. Using the CellTiter-Glo luminescent cell viability assay, the amount of cellular ATP was measured in the CRE-bla CHO cell line with complete culture medium following compound treatment for 40 hours. The assay was performed in opaque white Kalypsys 1536-well plates. In the screen, tamoxifen was used as positive control. The selected compounds were measured for their ability to cause acute toxicity in the cell line, as reflected by a decrease in intracellular ATP levels, in a concentration-dependent manner. Data were normalized to the controls for basal activity (DMSO only) and 100% inhibition (100 uM tamoxifen). AC50 values were determined from concentration-response data modeled with the standard Hill equation. NCGC Assay Protocol Summary 1. Reagent; 5 uL; 2000 CHO cells/well 2. Time; overnight; 37 °C incubation 3. Compounds; 23 nL; 5.9 nM to 46 uM 4. Controls; 23 nL; Tamoxifen 4.5 nM to 92 uM 5. Time; 40 hr; 37 °C incubation 6. Reagent; 5 uL; CellTiter Glo reagent 7. Time; 20 min; Room Temperature 8. Detection; Luminescence; Viewlux plate reader Keywords: cell viability, cytotoxicity, CHO cell line, luminescence, MLSMR, MLSCN, NIH Roadmap, qHTS, NCGC
Compound,Potency,max response
Cc1nn(-c2ccccc2)c2sc(C(=O)N(Cc3ccco3)C(C)C(=O)NC(C)(C)C)cc12 (stereo not given),12.6 µM (active),–
Cc1nc(SCC(=O)Nc2cc(C)on2)c2c3c(sc2n1)CCCC3,–,-15.8% (inactive)
CCc1nc(Nc2ccc3nccnc3c2)c2oc3ccccc3c2n1,–,-16.6% (inactive)
CC1CCc2sc3nc(N4CCN(CCO)CC4)n4ncnc4c3c2C1 (stereo not given),–,-25.1% (inactive)
COc1ccc(CCNC(=O)CSc2nc(C)nc3c2oc2ccccc23)cc1OC,–,-16.6% (inactive)
